In PubChem BioAssay (Tox21):
Inconclusive results are not listed. A call without a number means that no potency is given here. The source made the active and inactive calls. The call rests on the fitted dose curve.

Assay: qHTS assay to identify small molecule agonists of the AP-1 signaling pathway - cell viability counter screen (AID 1159525); further: nearly all actives have a fitted effect of over 55% in size
Details: ME-180 (cervical carcinoma) AP-1-bla cells viability, ATP luminescence, 5 h; series mostly up to 76.8 µM; viability change, negative = cytotoxic: at the top concentration
Text: National Center for Advancing Translational Sciences [NCATS]
NIH Chemical Genomics Center [NCGC]
U.S. Environmental Protection Agency [EPA]
National Institutes of Environmental Health Sciences [NIEHS]
National Toxicology Program [NTP]
U.S. Food and Drug Administration [FDA]
Activator protein-1 (AP-1), a transcription factor, plays an important role in tumor genesis by regulating genes involved in cell proliferation, differentiation, apoptosis, and angiogenesis. AP-1 activity is induced by a complex network of signaling pathways that involves extracellular signals, such as growth factors. The AP-1 protein complex formed from c-Fos and c-Jun binding to the AP-1 response element results in transcriptional activation of genes containing such elements within their promoter.
Low molecular weight molecules have been discovered and developed to modulate various components of these signaling pathways, for example, MAP kinase inhibitors. However, many points of pathway modulation remain untested due to the lack of chemical probes making this signaling locus of general interest.
Using a beta-lactamase reporter-gene under control of the AP-1 response element, a cell-based assay [CellSensor(TM) AP-1-bla ME-180 developed by Invitrogen Corp.] was used to measure EGF-induced signaling. The Tox21 10K library compounds were measured for their ability to positively modulate the action of EC50 EGF on reporter gene activity. Compounds were screened in a 15-pt titration series in 1536-well format. The cytotoxicity of the Tox21 compound library against this cell line was tested in parallel by measuring the intra cellular ATP content in the same wells.
Tox21 Assay Protocol Summary:
2500 cells/5uL in Opti-MEM medium containing 0.5% dialyzed FBS, 0.1 mM NEAA, 1 mM sodium pyruvate and 10 mM HEPES was dispensed into 1536-well black wall/clear bottom plates using a Multidrop dispenser and cells were cultured at 37 degrees Celsius overnight. Next day 23 nL of compounds dissolved in DMSO, positive controls or DMSO were delivered to each well using a pin tool. The plates were incubated at 37 degrees Celsius for 5 hours. 1 uL of LiveBLAzerTM B/G FRET substrate (Solution A+B+C+D) was added to each well using a Flying Reagent Dispenser. After incubated at room temperature for 2.5 hours the plates were measured on an EnVision plate reader at Excitation 405nm, Emission1=460nm and Emission 2=530nm. The %Activity was determined from the ratio of 460nm/530nm.
After the plates were read for Beta-Lactamase assay on Envision; 3 ul Cell Titer Glo (Promega) was added to measure the cytotoxicity and the plates were then incubated at RT in dark for 30 min. The luminescence was read on ViewLux (Perkin Elmer, Shelton, CT) using 6 sec exposure. ViewLux data was expressed as relative luminescence units.
For primary data analysis, raw plate reads for each titration point were first normalized relative to […] EGF control (100%) and DMSO only wells (basal, 0%).
For primary data analysis for viability assay, raw plate reads for each titration point were first normalized Tetra n-octyl ammonium bromide control (-100%) and DMSO (control, 100%).
Potency means the concentration at half of the fitted maximal effect.

Q: Which Potency does the source give for `Nc1ccc(-c2ccc(N)c(N)c2)cc1N` here?
A: inactive

Q: With `CC(C)C(=O)OCC(C)(C)C(OC(=O)C(C)C)C(C)C` (stereo not given) as the compound, how does the Potency read?
A: inactive

Q: For `COc1ccc(C=O)cc1`, which Potency is on record?
A: inactive

Q: Which “viability change, negative = cytotoxic” value does the source give for `CC(C)(c1cc(Cl)c(O)c(Cl)c1)c1cc(Cl)c(O)c(Cl)c1` here?
A: -13.2% (inactive)

Q: With `OCC(O)CO` as the compound, how does the Potency read?
A: inactive

Q: With `CCC(C)(C)c1ccc(O)cc1` as the compound, how does the Potency read?
A: inactive

Q: With `CCCCCc1cc(O)cc(O)c1` as the compound, how does the “viability change, negative = cytotoxic” value read?
A: -11.8% (inactive)

Q: For `NC(=S)Nc1ccccc1`, which Potency is on record?
A: inactive

Q: For `O=C(CCl)c1ccccc1`, which Potency is on record?
A: inactive

Q: For `CCC(C)c1cc([N+](=O)[O-])cc([N+](=O)[O-])c1O` (stereo not given), which Potency is on record?
A: inactive

Q: Which Potency does the source give for `Cc1cccc(N)c1N` here?
A: inactive

Q: For `O=Cc1ccco1`, which Potency is on record?
A: inactive

Q: For `Oc1ccc(-c2ccccc2)cc1`, which Potency is on record?
A: inactive

Q: For `CC(O)CCO` (stereo not given), which Potency is on record?
A: inactive

Q: For `CCC(C)(c1ccc(O)cc1)c1ccc(O)cc1`, which Potency is on record?
A: inactive

Q: Which Potency does the source give for `C=C(C)[C@H]1Cc2c(ccc3c2O[C@@H]2COc4cc(OC)c(OC)cc4[C@@H]2C3=O)O1` here?
A: inactive

Q: With `N[C@@H](Cc1ccc(N(CCCl)CCCl)cc1)C(=O)O` as the compound, how does the Potency read?
A: inactive

Q: With `N#CCCCl` as the compound, how does the Potency read?
A: inactive

Q: Which Potency does the source give for `Cc1ccc2c(c1N)C(=O)c1ccccc1C2=O` here?
A: inactive

Q: Which Potency does the source give for `c1ccc(P(c2ccccc2)c2ccccc2)cc1` here?
A: inactive

Q: Which Potency does the source give for `Brc1ccc(Oc2cc(Br)c(Br)cc2Br)c(Br)c1` here?
A: inactive

Q: With `C=CCc1ccc2c(c1)OCO2` as the compound, how does the Potency read?
A: inactive

Q: Which Potency does the source give for `O=P(Oc1ccccc1)(Oc1ccccc1)Oc1ccccc1` here?
A: inactive

Q: With `CCOP(=S)(OCC)O/N=C(\C#N)c1ccccc1` as the compound, how does the Potency read?
A: inactive

Q: For `C=CC(=O)OCCO`, which “viability change, negative = cytotoxic” value is on record?
A: 3.12% (inactive)

Q: With `CCN(CC)N=O` as the compound, how does the Potency read?
A: inactive

Q: With `CCC(C)c1ccc(O)cc1` (stereo not given) as the compound, how does the Potency read?
A: inactive

Q: For `CCCCNC(=O)n1c(NC(=O)OC)nc2ccccc21`, which “viability change, negative = cytotoxic” value is on record?
A: 0.353% (inactive)

Q: Which Potency does the source give for `Oc1cc(Cl)ccc1Oc1ccc(Cl)cc1Cl` here?
A: 15.8 µM (active)

Q: Which Potency does the source give for `COP(=O)(OC)OC` here?
A: inactive

Q: With `O=[N+]([O-])c1c(Cl)c(Cl)c(Cl)c(Cl)c1Cl` as the compound, how does the Potency read?
A: inactive

Q: For `CC(C)(OOC(C)(C)c1ccccc1)c1ccccc1`, which “viability change, negative = cytotoxic” value is on record?
A: 19.1% (inactive)

Q: Which Potency does the source give for `Oc1c(Cl)c(Cl)c(Cl)c(Cl)c1Cl` here?
A: inactive

Q: With `S=C1NCCN1` as the compound, how does the Potency read?
A: inactive

Q: Which Potency does the source give for `CCN(CC)C(=O)SCc1ccc(Cl)cc1` here?
A: inactive

Q: With `CCN(CC)C(=O)/C(Cl)=C(\C)OP(=O)(OC)OC` as the compound, how does the Potency read?
A: inactive

Q: Which Potency does the source give for `N#Cc1cc(Br)c(O)c(Br)c1` here?
A: inactive

Q: For `CCOC(=O)C(C)OC(=O)c1cc(Oc2ccc(C(F)(F)F)cc2Cl)ccc1[N+](=O)[O-]` (stereo not given), which Potency is on record?
A: inactive

Q: With `CC(C)NC(C)C` as the compound, how does the Potency read?
A: inactive

Q: With `Nc1ccc(Cl)c(Cl)c1` as the compound, how does the Potency read?
A: inactive
